Screening results from PubChem BioAssay.
L3MBTL1 block – qHTS Assay for the Inhibitors of L3MBTL1; Lethal(3)malignant brain tumor-like protein 1 (Homo sapiens), Q9Y468; AlphaScreen L3MBTL1–H3K9me1 peptide binding; Potency, µM (top dose mostly 57.1 µM), for inactives: at the top dose activity, negative = inhibition, most hits filed as inhibitors; hit rate 0.66% among 230,000; AID 485360, 2010; note: % is set by controls: 0 for no effect and ±100 for the full control effect; nearly all actives have a fitted effect of over 60% in size
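Read-out is AlphaScreen signal from streptavidin donor and nickel chelate acceptor beads (10 ug/mL final each) bridging L3MBTL1 (50 nM) and biotinylated K9-monomethylated H3(1-15) peptide (75 nM), after 30 min compound exposure at room temperature.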
JMJD2A Tudor – qHTS Assay for Inhibitors of JMJD2A-Tudor Domain. Lysine-specific demethylase 4A (Homo sapiens), O75164. AlphaScreen JMJD2A-Tudor / H3K4me3 peptide binding. Potency, µM (top dose mostly 114 µM), without a hit: at the top dose activity change, negative = inhibition, usual class: inhibitors. hit rate 4.4% among 390,000; note: % is set by controls: 0 for no effect and ±100 for the full control effect; nearly all actives have a fitted effect of over 50% in size
HP1b chromo inh – HTS for Inhibitors of HP1-beta Chromodomain Interactions with Methylated Histone Tails; Chromobox protein homolog 1 (Homo sapiens), P83916; Potency, µM (highest dose often 114 µM), for the others: at the top dose activity change, negative = inhibition, usual class: inhibitors; hit rate 0.56% among 390,000; AID 540317, 2011; AlphaScreen HP1-beta / biotin-H3K9me3 peptide binding; note: nearly all actives have a fitted effect of over 70% in size
Target sequence (P83916 whole entry, looked up): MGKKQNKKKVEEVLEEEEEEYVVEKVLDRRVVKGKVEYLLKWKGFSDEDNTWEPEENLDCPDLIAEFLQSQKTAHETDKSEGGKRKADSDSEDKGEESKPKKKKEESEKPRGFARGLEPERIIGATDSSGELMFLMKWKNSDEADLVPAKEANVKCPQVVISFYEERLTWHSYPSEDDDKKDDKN
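AlphaScreen: HP1-beta (50 nM) preformed 30 min with biotin-H3(1-18)K9me3 peptide (50 nM) in PBS pH 7.4, 0.01% Tween-20. Compound added for 30 min at RT, then streptavidin donor/nickel chelate acceptor beads (10 ug/mL) for 30 min.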
G9a block – qHTS Assay for Inhibitors of Histone Lysine Methyltransferase G9a. G9a H3K9 monomethylation, AlphaScreen, 2 h. hit rate 8.8% among 350,000. Potency, µM (top dose mostly 102 µM), for inactives: top-dose activity, negative = inhibition, usual class: inhibitors; note: % is set by controls: 0 for no effect and ±100 for the full control effect; nearly all actives have a fitted effect of over 75% in size
Target sequence (Q96KQ7 913-1193 limits assumed): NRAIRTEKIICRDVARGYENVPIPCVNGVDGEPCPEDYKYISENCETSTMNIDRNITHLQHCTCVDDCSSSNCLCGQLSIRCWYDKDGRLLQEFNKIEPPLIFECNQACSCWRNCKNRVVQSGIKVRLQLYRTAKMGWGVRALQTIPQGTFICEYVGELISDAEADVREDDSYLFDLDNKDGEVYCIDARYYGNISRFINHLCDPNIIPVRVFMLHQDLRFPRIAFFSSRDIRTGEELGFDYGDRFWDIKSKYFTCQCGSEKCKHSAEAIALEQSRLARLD
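Readings reflect AlphaScreen signal from monomethyl-H3K9 antibody detection. HMT at 20 nM; substrate b-H3K9 500 nM; cofactor SAM 20 uM; 2 h RT reaction; compounds tested as titrations in qHTS with 15 min preincubation.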
BAZ2B inh – qHTS Assay for Inhibitors of BAZ2B; Bromodomain adjacent to zinc finger domain protein 2B (Homo sapiens), Q9UIF8; AlphaScreen BAZ2B-H3K14Ac peptide displacement; Potency, µM (titrated, usually from 114 µM), without a hit: at the highest dose activity change, negative = inhibition, hits mostly inhibitors; hit rate 4.4% among 360,000; AID 504333, 2011; note: % is set by controls: 0 for no effect and ±100 for the full control effect; nearly all actives have a fitted effect of over 60% in size
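AlphaScreen displacement of biotin-H3(5-23)K14Ac peptide (50 nM final) from BAZ2B (50 nM final) in PBS pH 7.4, 0.01% Tween-20; complex preformed 30 min RT, then compounds (top 110 uM) 30 min RT, beads 20 min dark.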
* marks the source's active call; other numbers are inactive results; ! = not confirmed by another sample; [ ] = dose if it differs, or a comment. This is a sample that favours compounds with a hit; in the whole collection about 11% have one here. Calls come from the whole dose curve; as a rule, active = well fitted inhibition curve with a large enough effect; inconclusive = small, poorly fitted or top-dose-only effect; inactive = no such curve, though single readings can be large or run the other way. Potency is the fitted concentration of half-maximal effect.

Results for Cc1ccc(/C=C/C(=O)Nc2ncc(C)s2)o1 ?
L3MBTL1 block: inconclusive; JMJD2A Tudor: -24%; HP1b chromo inh: -13%; G9a block: 13µM*; BAZ2B inh: inconclusive

Results for CS(=O)(=O)c1ccc2nc(NC(=O)c3ccccc3Cl)sc2c1 ?
L3MBTL1 block: 4%; JMJD2A Tudor: -20%; HP1b chromo inh: 12%; G9a block: -10%; BAZ2B inh: 3%

Results for COc1ccc(-c2noc(N3CCC(C(=O)Nc4ccc(C)c(F)c4)CC3)n2)cc1OC ?
JMJD2A Tudor: 3%; HP1b chromo inh: 17%; G9a block: 8%[59 µM]; BAZ2B inh: 2%

Results for CC(/C=C/c1ccco1)=N\NC(=O)c1cc(C)[nH]n1 ?
L3MBTL1 block: inconclusive; JMJD2A Tudor: -26%; HP1b chromo inh: 14%; G9a block: 50µM*; BAZ2B inh: -9%

How did C=CCOc1cccc(C2C(C(=O)c3ccc(C)o3)=C(O)C(=O)N2c2nccs2)c1 (stereo unspecified) do in these assays?
L3MBTL1 block: -28%; JMJD2A Tudor: inconclusive; HP1b chromo inh: 10%; G9a block: 32µM*; BAZ2B inh: inconclusive

What do the screens show for `COc1ccccc1OCC(O)CN1CCN(CC(=O)Nc2c(C)cccc2C)CC1` (stereo unspecified)?
L3MBTL1 block: 8%; JMJD2A Tudor: 89µM*!; HP1b chromo inh: 19%; G9a block: 3%[59 µM]; BAZ2B inh: 0%

Results for CC1(C)CC(NC(=S)Nc2ccc(S(N)(=O)=O)cc2)CC(C)(C)N1 ?
L3MBTL1 block: 16%; JMJD2A Tudor: -1%; HP1b chromo inh: 27%; G9a block: 50µM*; BAZ2B inh: -7%

Results for CC(/C=N/NC(=O)c1cccnc1)=C\c1ccccc1 ?
JMJD2A Tudor: -2%; HP1b chromo inh: 31%; G9a block: 4%

How did O=C(CN1CCCCC1)N/N=C/c1cccc(C(F)(F)F)c1 do in these assays?
JMJD2A Tudor: -18%; HP1b chromo inh: 2%

How did COc1ccc(C2C(C(C)=O)=C(C)N=c3s/c(=C\c4cc(C)n(C)c4C)c(=O)n32)c(OC)c1 (stereo unspecified) do in these assays?
L3MBTL1 block: -18%; JMJD2A Tudor: inconclusive; HP1b chromo inh: 1%; G9a block: inconclusive; BAZ2B inh: inconclusive

What do the screens show for `NS(=O)(=O)c1ccc(CNS(=O)(=O)c2ccc(Cl)nc2)cc1`?
L3MBTL1 block: 5%; JMJD2A Tudor: -12%; HP1b chromo inh: 35%; G9a block: 56µM*; BAZ2B inh: -5%

Results for CC[n+]1c(/C=C(\C)Nc2ccccc2)sc2ccccc21 ?
L3MBTL1 block: 0%; JMJD2A Tudor: -24%; HP1b chromo inh: 24%; G9a block: inconclusive; BAZ2B inh: 50µM*

Results for COc1ccc(N2C(=O)CC(N3CCC(O)(c4cccc(C(F)(F)F)c4)CC3)C2=O)cc1 (stereo unspecified) ?
L3MBTL1 block: 9%; JMJD2A Tudor: -16%; HP1b chromo inh: 69%; G9a block: 40µM*; BAZ2B inh: 0%

Results for O=C(CSc1nnnn1-c1ccccc1)c1ccc(O)cc1O ?
L3MBTL1 block: -23%; JMJD2A Tudor: -2%; HP1b chromo inh: 30%; G9a block: -10%; BAZ2B inh: -24%

How did COc1ccc(CNC(=O)Cn2nc(N3CCN(c4ccccc4)CC3)ccc2=O)c(OC)c1 do in these assays?
JMJD2A Tudor: -15%; HP1b chromo inh: 18%; G9a block: -1%[59 µM]; BAZ2B inh: -30%

Results for CC(/C=C/c1ccc(N(C)C)cc1)=N/N=C1/NC(=O)CC(C(=O)Nc2ccc(Cl)cc2)S1 (stereo unspecified) ?
L3MBTL1 block: -24%; JMJD2A Tudor: inconclusive; HP1b chromo inh: -17%; G9a block: 32µM*; BAZ2B inh: inconclusive

What do the screens show for `COc1ccccc1NS(=O)(=O)c1cc(NC(=O)C2CC2)ccc1N1CCOCC1`?
L3MBTL1 block: 10%; G9a block: 8.9µM*; BAZ2B inh: -35%

How did O=C(O)c1ccc2nc(C(F)(F)F)[nH]c2c1 do in these assays?
L3MBTL1 block: 2%; JMJD2A Tudor: -5%; HP1b chromo inh: 46%; G9a block: -4%[59 µM]; BAZ2B inh: -7%

Results for CN(C)CCNC(=O)C(=O)Nc1cc2c3c(c1)CCN3C(=O)CC2 ?
JMJD2A Tudor: -34%; HP1b chromo inh: 1%; G9a block: 11%; BAZ2B inh: 3%

How did CC1CCCCN1C(=O)CSc1nc2ccccc2nc1Cc1ccc(Cl)cc1 (stereo unspecified) do in these assays?
JMJD2A Tudor: -6%; HP1b chromo inh: 30%[57 µM]; G9a block: 17%[59 µM]; BAZ2B inh: 4%

Results for COC(=O)CSc1nc(N)c(C#N)c(-c2ccc(O)cc2)c1C#N ?
L3MBTL1 block: -7%; JMJD2A Tudor: -16%; HP1b chromo inh: 42%; G9a block: -2%; BAZ2B inh: -6%

How did CCOc1ccc(NC(=O)CC2C(=O)N(c3ccc(Cl)cc3)C(=O)N2Cc2cccs2)cc1 (stereo unspecified) do in these assays?
JMJD2A Tudor: -9%; HP1b chromo inh: 17%; G9a block: 0%[59 µM]; BAZ2B inh: -14%

What do the screens show for `O=C(OCc1ccco1)c1ccc2c(c1)N(Cc1cccc(F)c1)C(=O)c1ccccc1S2`?
JMJD2A Tudor: -34%; HP1b chromo inh: 9%[57 µM]; G9a block: 5%[59 µM]; BAZ2B inh: -11%

Results for CCOC(=O)C(Cc1ccccc1)C(=O)Nc1ccc(N(CC)CC)cc1 (stereo unspecified) ?
L3MBTL1 block: -26%; JMJD2A Tudor: 50µM*; HP1b chromo inh: inconclusive; G9a block: 3.5µM*; BAZ2B inh: inconclusive

What do the screens show for `COc1cccc(NC(=O)COC(=O)COc2ccccc2[N+](=O)[O-])c1`?
L3MBTL1 block: -11%; JMJD2A Tudor: -28%; HP1b chromo inh: 5%; G9a block: -12%[59 µM]; BAZ2B inh: -33%

What do the screens show for `O=C(Cn1c(=O)oc2cc(S(=O)(=O)N3CCCCCC3)ccc21)Nc1cccc(C(F)(F)F)c1`?
JMJD2A Tudor: -12%; HP1b chromo inh: 18%; G9a block: -31%[59 µM]; BAZ2B inh: 2%

What do the screens show for `COc1ccc(OCC(=O)Nc2ccc(N3CCCCC3)cc2)cc1`?
L3MBTL1 block: -14%; JMJD2A Tudor: -14%; HP1b chromo inh: -16%; G9a block: 8%; BAZ2B inh: -31%
